# AmpC no deterg: blocks E. coli AmpC beta-lactamase in detergent-free assay. Potency, µM (doses to about 57.1 µM), for inactives: top-dose activity change, negative = inhibition, usual class: inhibitors. hit rate 0.52% among 330,000. AmpC nitrocefin hydrolysis, absorbance 480 nm, 0.0001% Triton. P00811;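 note: plate controls were no compound for no effect and no enzyme for full effect; nearly all actives have a fitted effect of over 20% in size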
# Target sequence (P00811 whole entry, looked up): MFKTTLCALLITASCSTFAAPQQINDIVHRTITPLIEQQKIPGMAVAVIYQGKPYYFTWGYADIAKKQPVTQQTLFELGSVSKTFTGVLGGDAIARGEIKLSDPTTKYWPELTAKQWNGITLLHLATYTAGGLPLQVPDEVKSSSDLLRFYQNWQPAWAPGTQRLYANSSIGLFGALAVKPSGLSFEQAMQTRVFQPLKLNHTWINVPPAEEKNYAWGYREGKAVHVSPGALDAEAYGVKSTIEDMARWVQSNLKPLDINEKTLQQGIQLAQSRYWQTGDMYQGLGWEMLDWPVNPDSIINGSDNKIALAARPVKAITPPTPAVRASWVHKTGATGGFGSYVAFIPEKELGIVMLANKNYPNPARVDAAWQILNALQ
#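 AmpC (5.3 nM in the dispensed reagent) in 20 mM phosphate pH 7.0 with 0.01% (detergent screen) or 0.0001% Triton X-100 was preincubated with compounds for 15 min at room temperature. Nitrocefin was then added from an 800 uM solution, and hydrolysis was followed at 480 nm.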
# SARS PLpro yeast: inhibitors of SARS-CoV papain-like protease in yeast; hit rate 0.19% among 330,000; S. cerevisiae expressing SARS-CoV PLpro, growth rescue; Potency, µM (series often up to 32.9 µM), inactives show at the highest dose activity, positive = growth rescue, usual class: activators; AID 485353; calls by dose curve; note: 0% is about no effect; nearly all actives have a fitted effect of over 55% in size
# AMA1 RON2 block: inhibitors of Plasmodium falciparum AMA1-RON2 interaction. AID 720542. AlphaScreen AMA1-biotinylated RON2 peptide binding. Potency, µM (highest dose often 58.2 µM), for inactives: at the top dose activity change, negative = inhibition, hits mostly inhibitors. hit rate 0.2% among 360,000;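 note: 0% = vehicle wells and -100% = peptide control; nearly all actives have a fitted effect of over 45% in size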
#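 AMA1 (3D7) with his tag at 25 nM final met compounds first, then biotinylated RON2 peptide at 25 nM; detection used donor plus acceptor beads, 10 µg/mL apiece, read by AlphaScreen after 30 min at room temperature.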
# NS1 function inh: influenza NS1 inhibition | hit rate 0.4% among 270,000 | Potency, µM (series often up to 46.1 µM), for the others: top-dose activity, positive = more growth; calls by dose curve; note: actives are rising curves; nearly all actives have a fitted effect of over 50% in size
#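 S. cerevisiae expressing influenza A NS1, grown in glucose, washed, then diluted 1:100 into pH 6.0 -URA galactose medium with 23 nl compound. Growth recovery read as OD600; NS1-free strain serves as control.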
# AmpC inh detg: inhibitors of E. coli AmpC beta-lactamase with detergent. P00811. AmpC hydrolysis of nitrocefin, absorbance 480 nm, 0.01% Triton. Potency, µM (top dose mostly 114 µM), inactives show at the highest dose activity change, negative = inhibition, usual class: inhibitors. hit rate 0.041% among 370,000;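 note: 0% = no-compound wells and -100% = no-enzyme wells; nearly all actives have a fitted effect of over 25% in size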
#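 AmpC (5.3 nM in the dispensed reagent) in 20 mM phosphate pH 7.0 with 0.01% (detergent screen) or 0.0001% Triton X-100 was preincubated with compounds for 15 min at room temperature. Nitrocefin was then added from an 800 uM solution, and hydrolysis was followed at 480 nm.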
# Active calls of the source: *; ? = inconclusive; · = no result given; [ ] = another dose, or the depositor's remark. A selection: hits, their analogues and other compounds. The true share with any hit is near 0.99%. Unless noted, calls come from the whole dose curve; as a rule, active = well fitted curve in the direction sought with a large enough effect; inconclusive = small, poorly fitted or top-dose-only effect, or another doubt; inactive = no such curve, though single readings can be large; an effect the other way counts as inactive or inconclusive. Potency is the fitted concentration of half-maximal effect.
SMILES,AmpC no deterg,SARS PLpro yeast,AMA1 RON2 block,NS1 function inh,AmpC inh detg
Cc1c(C(=O)Oc2ccc(Br)cc2)sc2ncn(Cc3ccccc3F)c(=O)c12,·,·,·,·,-4%
Cn1c(NC(=S)Nc2ccccc2)nc2ccccc21,-25%,8.9µM*,-1%[2.32 µM],7%,-2%
O=C(CSc1nnc(COc2ccc(Cl)cc2)o1)Nc1ccccc1,·,·,·,·,0%
O=C(NCC(c1ccc(Cl)cc1)N1CCCCC1)c1ccccc1F (stereo not given),·,·,·,·,12%
O=C(Nc1ccc(F)cc1)C1C2CCC3C(CCC21)C3(Cl)Cl (stereo not given),14µM*,-9%,2%,-11%,3%
COc1ccc(C(=O)NC(c2ccc(Cl)cc2)c2cc(Cl)c3cccnc3c2O)cc1 (stereo not given),·,·,·,·,-7%
CCOc1ccc(Nc2oc(-c3ccc(COc4ccc(OC)cc4)o3)nc2C#N)cc1,·,·,·,·,24%
CC(OC(=O)CNS(=O)(=O)c1ccc2ccccc2c1)C(=O)N(C)c1ccccc1 (stereo not given),73%,·,-7%,2%,0%
Cc1cc(NC(=O)CSc2nnc(-c3ccco3)o2)no1,·,·,28µM*,-1%,-7%
Cc1ccc(C(=O)CSc2nsc(C)c2C#N)cc1,0.25µM*,-8%,-1%,9%,4%
COc1ccc(N2CCN(C(=O)C(C)n3c(=O)cc(C(F)(F)F)c4c(C)nn(C)c43)CC2)cc1 (stereo not given),·,·,·,·,14%
Clc1ccccc1-c1nnc2sc(-c3cccs3)nn12,-38%,22µM*,30%,-34%,-5%
Cc1cc(C)nc(SCC(=O)Nc2ncc(Cc3cccc(Cl)c3)s2)n1,2.8µM*,-8%,5%,16%,-10%
CCOc1cc(/C=N/NS(=O)(=O)c2ccccc2)ccc1OS(=O)(=O)c1ccc(C)cc1,-51%,6%,-4%,21%,-7%
COc1ccccc1N/C(N)=N/c1nc(CSc2ccc(C)cc2)cc(=O)[nH]1,14µM*,2%,36%,11%,?
COc1ccc(CCNC(=O)C(=O)NCC(c2cccs2)S(=O)(=O)c2ccccc2)cc1 (stereo not given),·,·,·,·,0%
COCC(=O)NCc1ccc2c(c1)cc(C)n2C,7%,-6%,-20%,7%,-3%
CCOc1ccc(-n2c(=O)c3c(C)c(C)sc3n(CC(=O)C(C)(C)C)c2=O)cc1,·,·,·,·,16%
CCOC(=O)CCCc1sc(N)nc1-c1[nH]c(=O)[nH]c1C,-5%,8%,1.5µM*,?,-12%
O=[N+]([O-])c1ccccc1-c1nc(-c2ccc(Br)o2)no1,-22%,?,25µM*,-4%,-5%
Cc1[nH]c2ccc(C(=O)O)cc2c1C,-10%,-4%,-3%,-65%,-9%
CCC(=O)Nc1sc2c(c1C#N)CCC2,-17%,0%,-4%,·,-10%
Cc1ccccc1NC(=S)NC(=O)/C=C/c1ccco1,5.6µM*,5%,23%,27%,-3%
COc1ccc(-n2c(COc3ccc(Cl)cc3)nnc2SCc2ccc(C#N)cc2)cc1,-10%,-4%,-8%,9%,?
O=S(=O)(NCc1ccccn1)c1cccc2cccnc12,·,·,·,1%,·
SMILES,AmpC no deterg,SARS PLpro yeast,AMA1 RON2 block,NS1 function inh,AmpC inh detg
COc1nc(N)c(S(=O)(=O)c2ccccc2C)cc1C#N,0.16µM*,-1%,-2%,-3%,6%
Cc1nnc(NC(=O)c2c(F)cccc2F)s1,18µM*,0%,-6%,2%,-15%
Cc1cc(OCC(=O)N[C@@H](Cc2ccccc2)C(=O)O)c2c3c(c(=O)oc2c1)CCC3,-36%,5%,-7%,?,?
Cc1cccc(C)c1Nc1nnc(SCC(=O)c2ccc3c(c2)NC(=O)CO3)s1,25µM*,0%,11%,?,-4%
CC1(C(=O)NC2CCCCC2)Cc2ccccc2C(=O)N1Cc1ccccc1Cl (stereo not given),·,·,·,·,-5%
Cc1cc(C)c(CSc2nnc(C)n3c2cc2occc23)c(C)c1,·,·,·,·,-1%
O=C(NC(c1ccccc1)c1cc(Cl)c2cccnc2c1O)c1cccnc1 (stereo not given),-1%,1.8µM*,·,9%,-3%
COc1cccc(NC(=O)C/C(C)=N/NC(=O)c2ccccc2Cl)c1,-11%,1%,95%,-1%,-6%
O=C(CSCc1ccc(Cl)cc1)Nc1ccc2c(c1)OCCO2,11µM*,-8%,-4%,-35%,-3%
O=C(N/N=C/c1ccccc1)c1ccc(CN2C(=O)c3cccc4cccc2c34)cc1,?,1%,-6%,16%,-4%
COc1ccc(NC(=O)NC2COc3ccccc3C2)cc1Cl (stereo not given),·,·,·,·,24%
CCCCN1C(=O)NC2NC(=O)NC21 (stereo not given),-6%,17%,3.5µM*,0%,-2%
O=C(c1ccccc1)N1CCN(c2ccc(NCc3ccc4c(c3)OCO4)cc2)CC1,11%,2%,28µM*,?,0%
CN(C)c1ccc(NC(=O)c2ccc(COc3cccc(Cl)c3)o2)cc1,-12%,-11%,28µM*,-39%,-4%
Cc1ccc(N)c(C(=O)c2ccc(Br)cc2)c1,-3%,-1%,16µM*,·,3%
Cc1cccc(C)c1Nc1nnc(SCC(=O)c2ccc(Br)s2)s1,-23%,?,-3%,20%,-10%
CCCN1C(=O)c2cc(C(=O)NC3CCCCCC3)ccc2C1O (stereo not given),1.4µM*,1%,-2%,-14%,?
COc1cccc(C(=O)NCC(c2ccc(N(C)C)cc2)N2CCCC2)c1OC (stereo not given),·,·,·,·,16%
CCOC(=O)/C(=N/Nc1ccccc1)N1CCCc2ccccc21,25µM*,?,?,17%,18%
COc1cccc(NC(=O)c2ccc(-c3ccc([N+](=O)[O-])cc3)o2)c1,18µM*,-1%,-10%,1%,-6%
CCc1nnc(NC(=O)COc2ccc(N(C)S(=O)(=O)c3ccc(C)cc3)cc2)s1,-16%,5%,10%,·,-4%
CCOC(=O)c1sc(NCc2ccco2)c(-c2nc3ccccc3s2)c1N,11µM*,-3%,-11%,1%,?
Nc1c(C(=O)NCC2CCCO2)sc2nc3c(c(-c4ccco4)c12)CC/C3=C\c1ccco1 (stereo not given),0%,20%,8.9µM*,?,-6%

# High-throughput results (PubChem BioAssay)
